These results are taken from PubChem BioAssay (NCI).

Test [1] has as its system UACC-62 melanoma. The test is described as follows: NCI-60 one-dose screen, 48 h (100 = growth as untreated, 0 = no growth, -100 = all killed). To be noted: 10 µM unless noted.
In test [2] the test system is TK-10 renal. The test is described as above. To be noted: 10 µM unless noted.

SMILES strings stand for the structures. Several values for one entry are separate records, joined by “and”; a condition that tells them apart may be missing. Identical values can stand only once. The panel holds about 83,000 compounds, 20% with a hit somewhere; the sample as a whole holds those more often.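 The endpoint reported here, percent growth, reads 100 for growth as untreated, 0 for no net growth and -100 for all cells dead.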 Activity calls are given as the source filed them. The calls were made as follows: active = growth percent below 10; inactive = the rest.

As for `CCn1c2c(c3ccccc3c1=O)C(=O)c1ccccc1-2`, the growth in test [1] was 62.3% [100 µM] (inactive) and 2.6% [100 µM] (active); in test [2], 73.6% [100 µM] (inactive) and -93.6% [100 µM] (active).

For the compound `COC(=O)C(=O)C(C(=O)C(=O)Nc1ccccc1C(C)=O)c1nc2ccc(C(=O)c3ccccc3)cc2[nH]c1=O` (configuration not stated), the growth is 48.7% [100 µM] (inactive) and 10.4% [100 µM] (inactive) in test [1]; 114% [100 µM] (inactive) and 17.9% [100 µM] (inactive) in test [2].

On to `NC(Cc1ccc(S(=O)(=O)O)cc1)C(=O)NC(Cc1ccc(S(=O)(=O)O)cc1)C(=O)NC(Cc1ccc(S(=O)(=O)O)cc1)C(=O)NC(Cc1ccc(S(=O)(=O)O)cc1)C(=O)O` (configuration not stated), for which the growth in test [1] was 86.3% [100 µM] (inactive) and 93.4% [100 µM] (inactive); in test [2], 102% [100 µM] (inactive) and 111% [100 µM] (inactive).

With `CC(=Nc1ccncc1)C(C)=Nc1ccncc1`, the growth in test [1] is -98.5% [100 µM] (active) and -100% [100 µM] (active); in test [2], -74.8% [100 µM] (active) and -52.5% [100 µM] (active).

Turning to `CC1OC23CCCCC2C(C#N)(C#N)C1(C#N)C(=N)O3` (configuration not stated), the growth is -14.6% [100 µM] (active) in test [1] and 36.7% [100 µM] (inactive) in test [2].

For `COc1cc2c(cc1C1COc3cc4occc4cc3C1=O)OCO2` (configuration not stated), the growth in test [1] was 62.1% [100 µM] (inactive) and 73.4% [100 µM] (inactive); in test [2], 88.2% [100 µM] (inactive) and 80.4% [100 µM] (inactive).

Consider `O=C1NC(N/N=C\C(O)C(O)C(O)C(O)CO)=N/C1=C\c1ccc(Cl)cc1` (configuration not stated), for which the growth is -24.3% [100 µM] (active) and -100% [100 µM] (active) in test [1]; 47.7% [100 µM] (inactive) and -100% [100 µM] (active) in test [2].

Take `COC(=O)C1=CO[C@@H](OC2OC(CO)C(O)C(O)C2O)[C@H]2[C@@H](C)[C@@H](O)[C@@H](O)[C@@H]12` (some centres not stated): the growth in test [1] was 89.9% [100 µM] (inactive) and 99.1% [100 µM] (inactive); in test [2], 102% [100 µM] (inactive) and 98% [100 µM] (inactive).

Take `C=CCNC1=C2C[C@@H](C)C[C@@H](OC)[C@@H](OC(=O)CCCN)[C@H](C)/C=C(\C)[C@@H](OC(N)=O)[C@H](OC)/C=C\C=C(/C)C(=O)NC(=CC1=O)C2=O`: the growth was -57.7% [100 µM] (active) and -64.4% [100 µM] (active) in test [1]; -57.4% [100 µM] (active) and -99.4% [100 µM] (active) in test [2].

Take `COC(=O)C(/C(=N/NC(N)=O)C(=O)Nc1ccc(C)cc1)c1nc2ccc([N+](=O)[O-])cc2[nH]c1=O` (configuration not stated): the growth in test [1] is 61.4% [100 µM] (inactive) and 23.2% [100 µM] (inactive); in test [2] it was 111% [100 µM] (inactive) and 43.2% [100 µM] (inactive).

`C=C1CC2(C)CCC(OC(=O)C3(C)OC3C)C(C)(OC(C)=O)C2CC1=C(C)C` (configuration not stated): the growth in test [1] is 75.8% [100 µM] (inactive) and 12.7% [100 µM] (inactive); in test [2] it was 89.2% [100 µM] (inactive) and 49.5% [100 µM] (inactive).

On to `CNC(=S)/C(=N\Nc1nc[nH]c1C(N)=O)C(N)=S`, for which the growth in test [1] is -8.08% [100 µM] (active) and 0.0251% [100 µM] (active); in test [2], 5.27% [100 µM] (active) and 4.34% [100 µM] (active).

Turning to `Cc1coc2c1C(OC(=O)C(C)C)C1(C)C(C)CCC(O)C1C2=O` (configuration not stated), the growth in test [1] was 39% [100 µM] (inactive) and 18.7% [100 µM] (inactive); in test [2], 87.9% [100 µM] (inactive) and 63.5% [100 µM] (inactive).

Take `CC1CC2(OC2C)C(=O)OC2CCN(C)C/C=C(/COC(=O)C1(C)O)C2=O` (configuration not stated): the growth in test [1] is 89.6% [100 µM] (inactive) and 94.3% [100 µM] (inactive); in test [2], 97.2% [100 µM] (inactive) and 101% [100 µM] (inactive).

As to `O=c1c2ccccc2nc(-c2ccccc2)n1/N=C/c1ccccc1[N+](=O)[O-]`, the growth in test [1] was 54.7% [100 µM] (inactive) and 24.5% [100 µM] (inactive); in test [2], 66.7% [100 µM] (inactive) and 0.136% [100 µM] (active).

As for `N#C/C=C1\C=CC(O)C(O)C1OC1OC(CO)C(O)C(O)C1O` (configuration not stated), the growth was 95% [100 µM] (inactive) and 88.4% [100 µM] (inactive) in test [1]; 97.1% [100 µM] (inactive) and 93.8% [100 µM] (inactive) in test [2].

In the case of `N#Cc1n[nH]n(-c2ccccc2)c1=O`, the growth in test [1] is 91.7% [100 µM] (inactive) and 100% [100 µM] (inactive); in test [2], 115% [100 µM] (inactive) and 107% [100 µM] (inactive).

As for `C[C@@H]1C[C@@H]2OC(=O)[C@]3(C)[C@H]2[C@@H](OC3(C)O)[C@]2(C)C(=O)C=C[C@@H]12` (some centres not stated), the growth is -84.2% [100 µM] (active) and -97.9% [100 µM] (active) in test [1]; -7.81% [100 µM] (active) and -18.5% [100 µM] (active) in test [2].

As to `CC1CC(=O)N(N(C)C)C(C#N)(C#N)C1(C#N)C#N` (configuration not stated), the growth in test [1] is -96.5% [100 µM] (active) and -97.6% [100 µM] (active); in test [2], -97.2% [100 µM] (active) and -90.4% [100 µM] (active).

As to `CC(C)C1OC(N)=C(C#N)C1(C#N)C#N` (configuration not stated), the growth in test [1] is 55.5% [100 µM] (inactive) and 25.9% [100 µM] (inactive); in test [2], 62.1% [100 µM] (inactive) and 24.7% [100 µM] (inactive).

For `COc1cc(C)c2c(c1C=O)Oc1c(c(C)c(O)c3c1C(O)OC3=O)OC2=O` (configuration not stated), the growth in test [1] is -82.4% [100 µM] (active) and 98.2% [100 µM] (inactive); in test [2], -0.673% [100 µM] (active) and 99.4% [100 µM] (inactive).

As for `Fc1ccc(Nc2nc(Cl)c3[nH]cnc3n2)cc1Cl`, the growth is 68% [100 µM] (inactive) and 34.7% [100 µM] (inactive) in test [1]; 48.7% [100 µM] (inactive) and -27.6% [100 µM] (active) in test [2].

Turning to `COc1ccc(-c2coc3c4c(ccc3c2=O)OCO4)cc1OC`, the growth is 43.3% [100 µM] (inactive) and 6.94% [100 µM] (active) in test [1]; 54.4% [100 µM] (inactive) and 6.05% [100 µM] (active) in test [2].

For the compound `COC(=O)C(C(=O)C(=O)Nc1c(C)cccc1C(C)(C)C)c1nc2ccc(Cl)cc2[nH]c1=O` (configuration not stated), the growth was 68% [100 µM] (inactive) and 84.1% [100 µM] (inactive) in test [1]; 141% [100 µM] (inactive) and 105% [100 µM] (inactive) in test [2].

With `CC(C)O/N=C/c1cc(NC(=S)OC(C)C)ccc1Cl`, the growth is 13.4% [100 µM] (inactive) and 21.6% [100 µM] (inactive) in test [1]; 53.5% [100 µM] (inactive) and 36.1% [100 µM] (inactive) in test [2].

`C=C1C(=O)OC2CC(C)C3(O)CCC(=O)C3(C)CC12` (configuration not stated): the growth in test [1] is 9.02% [100 µM] (active) and 6.55% [100 µM] (active); in test [2], 39.8% [100 µM] (inactive) and 21.4% [100 µM] (inactive).

As to `COC(=O)/C(=N\NC(=S)NN)C(C(=O)OC)C(=O)C(=O)Nc1cccc(C(F)(F)F)c1` (configuration not stated), the growth in test [1] was 98.2% [100 µM] (inactive) and 59.6% [100 µM] (inactive); in test [2] it was 155% [100 µM] (inactive) and 108% [100 µM] (inactive).

In the case of `O[C@H]1[C@H](O)[C@@H](Cn2nnc(-c3ccccc3)c2-c2ccccc2)OCO[C@@H]1Cn1nnc(-c2ccccc2)c1-c1ccccc1`, the figures for the growth in test [1] and in test [2] were -77.8% [100 µM] (active) and -89.7% [100 µM] (active), respectively.

Consider `COc1cc2oc3c(c(=O)c2c(O)c1/C=C/C(C)C)CCC(C)(C)Oc1cc(O)ccc1-3`, for which the growth in test [1] is -23.1% [100 µM] (active) and -100% [100 µM] (active); in test [2] it was 35% [100 µM] (inactive) and -96.5% [100 µM] (active).

For the compound `CC1C2(C)OC(=N)C(C#N)(C(c3cccc([N+](=O)[O-])c3)O2)C1(C#N)C#N` (configuration not stated), the growth was 100% [100 µM] (inactive) in test [1] and 108% [100 µM] (inactive) in test [2].

Turning to `O=C1c2ccccc2-c2c1c1ccccc1c(=O)n2-c1cccnc1`, the growth in test [1] is 35.8% [100 µM] (inactive) and 0.376% [100 µM] (active); in test [2] it was 59.8% [100 µM] (inactive) and -34% [100 µM] (active).

Take `COc1cc2c(c3c1c(=O)c1ccccc1n3C)C=C([N+](=O)[O-])C(C)(C)O2`: the growth in test [1] is -21.5% [100 µM] (active) and -100% [100 µM] (active); in test [2], 31.2% [100 µM] (inactive) and -98.1% [100 µM] (active).

With `CC(C)CCCC(C)[C@H]1CC[C@H]2[C@@H]3CC[C@H]4C[C@@H](CCC=C(c5cc(Cl)c(O)c(C(=O)O)c5)c5cc(Cl)c(O)c(C(=O)O)c5)CC[C@]4(C)[C@H]3CC[C@]12C` (some centres not stated) (tested in a mixture with another compound), the growth in test [1] was 72.7% [50 µM] (inactive) and 21% [50 µM] (inactive); in test [2] it was 179% [50 µM] (inactive) and 2.06% [50 µM] (active).

On to `COc1c2c(c3c(c1OC)c(=O)c1ccccc1n3C)OCO2`, for which the results for the growth in test [1] and in test [2] were 58.8% [100 µM] (inactive) and 74.8% [100 µM] (inactive), respectively.

On to `N#Cc1nc(C(F)(F)F)oc1N`, for which the growth is 57.6% [100 µM] (inactive) and 93.3% [100 µM] (inactive) in test [1]; 79% [100 µM] (inactive) and 98.6% [100 µM] (inactive) in test [2].

In the case of `COc1ccc2c(=O)c(-c3cc4c(cc3OC)OCO4)coc2c1`, the growth in test [1] is 30.1% [100 µM] (inactive) and 25.3% [100 µM] (inactive); in test [2], 8.9% [100 µM] (active) and 12.1% [100 µM] (inactive).
